Measurements taken from PubChem BioAssay.
For some of these results: Entries with a potency or affinity are not part of this list. Active and inactive are the calls of the source. Unless noted, how the calls were made is not given here.

How the values were obtained:
[1] = antimalarial activity against Dd2 strain (AID 2302;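 active means growth inhibition above 50% at the single 2 µM test dose, taken to imply half-maximal potency below 2 µM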;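 further: 0% = DMSO untreated growth and 100% = chloroquine plus artemisinin killed control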); conditions: P. falciparum Dd2 in RBCs, LDH growth readout, 72 h; at 2 µM; stronger effect = higher value
[2] = HepG2 cytotoxicity, primary screen, cytotoxicity control for P. falciparum antimalarial project, cell-based, ATP luminescence (AID 2303;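 active means inhibition above 50%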;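 further: 0% = DMSO wells and 100% = digitonin-killed cells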); conditions: HepG2 viability, 24-48 h, at 10 µM, stronger effect = higher value
[3] = biological target: L-lactate dehydrogenase (Plasmodium falciparum (isolate CDC / Honduras)) (UniProt Q27743); assay: PfLDH activity inhibition – cell lysate, 3D7 strain, counter-screen for P. falciparum growth inhibition project (AID 2304);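 further: 0% = vehicle and 100% = reference inhibitor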; conditions: P. falciparum 3D7 crude extract, LDH APAD/NBT absorbance; at 2 µM; stronger effect = higher value
[4] = inhibition of 3D7 malaria parasite growth – strain 3D7 (AID 2306);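 further: 0% = DMSO wells and 100% = chloroquine plus artemisinin control wells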; conditions: P. falciparum 3D7 erythrocytic growth, LDH absorbance, 72 h; at 2 µM; stronger effect = higher value
[5] = biological target: Calcium-dependent protein kinase 1 (Plasmodium falciparum (isolate 3D7)) (UniProt P62344); assay: PfCDPK1 kinase inhibitors, biochemical, TCAMS library (AID 1159585; cut-off not given, nearly all actives have IC50 up to about 0.98 µM;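 further: inhibitors leave more ATP so luminescence rises with inhibition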); conditions: recombinant PfCDPK1, Kinase-Glo ATP depletion luminescence
[6] = biological target: Plasmodium falciparum protein kinase 6 (PK6, PF3D7_1337100) (UniProt Q8IDW1); assay: PfPK6 kinase inhibitors, biochemical, TCAMS library (AID 1159586); conditions: recombinant PfPK6, Kinase-Glo ATP depletion luminescence
[7] = biological target: Protein kinase 7 (PK7), Plasmodium falciparum 3D7 (PF3D7_0213400) (UniProt Q7YTF7); assay: inhibition of Plasmodium PK7 catalytic activity – biochemical, TCAMS antimalarial set, Kinase-Glo luminescence (AID 1159587); conditions: recombinant PfPK7, Kinase-Glo ATP depletion luminescence
[8] = biological target: Calcium-dependent protein kinase 4 (Plasmodium falciparum (isolate 3D7)) (UniProt Q8IBS5); assay: PfCDPK4 kinase inhibitors, biochemical, TCAMS library (AID 1159588; cut-off not given, nearly all actives have IC50 up to about 0.91 µM); conditions: recombinant PfCDPK4, Kinase-Glo ATP depletion luminescence
Chain of Calcium-dependent protein kinase 4 (Plasmodium falciparum (isolate 3D7)) (Q8IBS5 whole entry, looked up): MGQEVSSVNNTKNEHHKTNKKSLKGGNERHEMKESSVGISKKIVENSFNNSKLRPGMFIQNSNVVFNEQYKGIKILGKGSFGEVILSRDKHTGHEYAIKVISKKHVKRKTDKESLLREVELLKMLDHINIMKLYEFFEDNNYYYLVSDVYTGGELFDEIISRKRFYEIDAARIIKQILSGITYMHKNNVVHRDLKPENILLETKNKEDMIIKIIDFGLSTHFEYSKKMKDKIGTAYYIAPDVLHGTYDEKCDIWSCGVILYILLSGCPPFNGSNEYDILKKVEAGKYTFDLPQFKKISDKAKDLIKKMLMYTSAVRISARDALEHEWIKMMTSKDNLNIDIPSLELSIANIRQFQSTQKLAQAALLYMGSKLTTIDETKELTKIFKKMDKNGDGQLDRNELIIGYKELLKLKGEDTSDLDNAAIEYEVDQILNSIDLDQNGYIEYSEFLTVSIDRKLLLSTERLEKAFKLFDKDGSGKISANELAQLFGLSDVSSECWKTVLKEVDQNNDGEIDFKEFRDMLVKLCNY

Chain of Protein kinase 7 (PK7), Plasmodium falciparum 3D7 (PF3D7_0213400) (Q7YTF7 1-343): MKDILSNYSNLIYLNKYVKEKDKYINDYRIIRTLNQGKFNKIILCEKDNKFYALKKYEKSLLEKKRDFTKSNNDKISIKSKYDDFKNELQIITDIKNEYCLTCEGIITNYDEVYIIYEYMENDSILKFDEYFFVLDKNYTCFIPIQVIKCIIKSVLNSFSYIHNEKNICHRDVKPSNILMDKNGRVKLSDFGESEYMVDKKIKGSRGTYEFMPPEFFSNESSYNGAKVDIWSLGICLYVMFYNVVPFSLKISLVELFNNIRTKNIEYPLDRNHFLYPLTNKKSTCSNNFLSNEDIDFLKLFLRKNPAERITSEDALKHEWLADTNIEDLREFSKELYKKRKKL
Chain of L-lactate dehydrogenase (Plasmodium falciparum (isolate CDC / Honduras)) (Q27743 whole entry, looked up): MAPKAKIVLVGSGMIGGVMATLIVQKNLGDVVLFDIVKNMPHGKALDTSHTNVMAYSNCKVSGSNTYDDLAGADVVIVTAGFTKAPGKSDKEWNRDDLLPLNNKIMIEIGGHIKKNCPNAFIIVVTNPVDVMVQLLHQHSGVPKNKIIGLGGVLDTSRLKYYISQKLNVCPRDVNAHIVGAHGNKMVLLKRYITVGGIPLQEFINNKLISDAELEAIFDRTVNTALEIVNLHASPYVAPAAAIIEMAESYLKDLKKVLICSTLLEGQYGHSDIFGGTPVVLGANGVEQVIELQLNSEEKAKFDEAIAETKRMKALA
Chain of Calcium-dependent protein kinase 1 (Plasmodium falciparum (isolate 3D7)) (P62344 whole entry, looked up): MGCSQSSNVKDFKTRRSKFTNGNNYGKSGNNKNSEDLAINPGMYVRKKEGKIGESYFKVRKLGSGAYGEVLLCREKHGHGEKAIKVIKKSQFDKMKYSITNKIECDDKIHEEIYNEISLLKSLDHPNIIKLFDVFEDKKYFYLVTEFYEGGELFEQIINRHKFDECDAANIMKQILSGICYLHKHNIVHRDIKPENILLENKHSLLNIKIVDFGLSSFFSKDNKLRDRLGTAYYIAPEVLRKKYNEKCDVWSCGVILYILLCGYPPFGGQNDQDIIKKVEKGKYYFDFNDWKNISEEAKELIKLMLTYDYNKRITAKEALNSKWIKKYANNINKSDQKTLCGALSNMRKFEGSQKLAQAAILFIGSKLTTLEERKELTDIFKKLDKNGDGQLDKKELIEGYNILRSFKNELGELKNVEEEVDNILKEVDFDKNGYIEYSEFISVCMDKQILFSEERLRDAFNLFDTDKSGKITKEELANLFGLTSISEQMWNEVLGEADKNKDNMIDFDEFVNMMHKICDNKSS
Chain of Plasmodium falciparum protein kinase 6 (PK6, PF3D7_1337100) (Q8IDW1 1-305): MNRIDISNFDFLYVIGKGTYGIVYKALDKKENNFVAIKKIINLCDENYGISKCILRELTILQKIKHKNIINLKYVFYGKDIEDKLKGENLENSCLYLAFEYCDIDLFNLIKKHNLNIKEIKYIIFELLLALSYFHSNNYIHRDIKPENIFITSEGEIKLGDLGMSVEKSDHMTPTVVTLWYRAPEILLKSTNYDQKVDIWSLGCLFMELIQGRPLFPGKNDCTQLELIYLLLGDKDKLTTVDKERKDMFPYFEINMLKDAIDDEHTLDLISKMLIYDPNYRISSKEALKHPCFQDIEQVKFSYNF

CCCNc1ccc2nccc(CCN3CCC(NCc4ccc5c(c4)NC(=O)CS5)CC3)c2n1
inactive: growth inhibition [1] 17% | inhibition [2] -2% | inhibition [3] -5% | outcome [5] | outcome [6] | outcome [7] | outcome [8]
active: growth inhibition [4] 94%

COc1ccc2nccc([C@@H](O)CNCCCN(C)CCOc3cc(F)cc(F)c3)c2c1
active: growth inhibition [1] 58% | growth inhibition [4] 99%
inactive: inhibition [2] 11% | inhibition [3] -1% | outcome [5] | outcome [6] | outcome [7] | outcome [8]

COCCNCc1ccc(-c2ccc(CNc3ccc4ncccc4c3)cc2)cc1
active: growth inhibition [4] 85%
inactive: growth inhibition [1] 4% | inhibition [2] 41% | inhibition [3] -4% | outcome [5] | outcome [6] | outcome [7] | outcome [8]

CCCNc1nc(Nc2ccccc2C)nc2ccccc12
active: growth inhibition [1] 64% | growth inhibition [4] 95%
inactive: inhibition [2] 13% | inhibition [3] 1% | outcome [5] | outcome [6] | outcome [7] | outcome [8]

Oc1ccc(CCNc2nc(N/N=C/c3ccc(Cl)cc3)nc(N3CCNCC3)n2)cc1
active: growth inhibition [1] 68% | growth inhibition [4] 100%
inactive: inhibition [2] 14% | inhibition [3] 5% | outcome [5] | outcome [6] | outcome [7] | outcome [8]
